Test results as given in article PMC12136788.
Residue numbers refer to the chain shown, from its start. Whole data set: some 5,800 sequences, median “enrichment r” near 0.68, cut for the highest 2% near 11. This excerpt belongs to a sample that is enriched for the highest values.

T1: UNK ZnF1-6 (called full-length) (human, UniProt Q9C0B0 30-357)
T1 sequence: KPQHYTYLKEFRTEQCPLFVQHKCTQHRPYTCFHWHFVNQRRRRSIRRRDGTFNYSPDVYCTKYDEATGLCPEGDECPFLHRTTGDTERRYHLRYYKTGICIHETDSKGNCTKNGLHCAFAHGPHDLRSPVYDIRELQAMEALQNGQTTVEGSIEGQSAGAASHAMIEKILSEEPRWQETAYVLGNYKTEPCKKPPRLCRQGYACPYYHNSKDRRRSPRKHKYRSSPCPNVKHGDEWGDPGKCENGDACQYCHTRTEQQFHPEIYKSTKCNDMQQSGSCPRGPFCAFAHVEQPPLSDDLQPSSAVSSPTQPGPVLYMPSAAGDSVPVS

B1: chr12:48145849:48145950:+|3pUTR|ENSG00000152556|msi1|FALSE|unique (ssRNA)
RNA: GGGAGUUCUACAGUCCGACGAUCCAUGACCAGUUCUGGCCAGGAGCUGGAGGAGCAGGCAGUGGGUGGGAGCUCCUUUUAGGUAGAAUUUAACAUGACUUCUGCCCCAGCUUUAUCUGUCACACAAGGCUGGGCACCUCUAGUCAACAGAGGAUUGAGCAUCA
B2: chr1:165890246:165890361:+|CDS|ENSG00000143179|unk|FALSE|unique (ssRNA)
RNA: GGGAGUUCUACAGUCCGACGAUCCUCCUGGGGCAGAAUGAGGUGGACUAUCGCCAGAAGCAGGUGGUCAUCCUGAGCCAGGAUAGCUUCUACCGUGUCCUUACCUCGGAGCAGAAGGCCAAAGCCCUGAAGGGCCAGUUCAACCAACAGAGGAUUGAGCAUCA
B3: chr2:96875881:96876275:-|three_prime_utr|ENSG00000168754|control|control|control (ssRNA)
RNA: GGGAGUUCUACAGUCCGACGAUCUCGCCCACCCCUCAGCCCUCCUCCCAGCCAUCUCCUCUUCCCUAAGGCCUCUGUCUCCAUAGCUCUGGUUUCCCUGGGCCUCAGUCCUCCCCACCCUCCUUCCUCUGUCUCCCUGUCACUCAACAGAGGAUUGAGCAUCA
B4: chr5:95604386:95604487:+|3pUTR|ENSG00000164291|msi1|total|mutant (ssRNA)
RNA: GGGAGUUCUACAGUCCGACGAUCCCUGCCAUCCAGUUCCCCCUCCAAGAAGCAAGUACCGAAACCACCUGCUUACGCAUUUUCCGAGAUUGGCCACAAAUUUAUAAACAAAUGUAUAUAUUCCUUUCCCCCUACACAAACGGUCAACAGAGGAUUGAGCAUCA
B5: ENSG00000198589:be:win_9101|3pUTR|ENSG00000198589|bound_else_gene|NA|bound_elsewhere_windowed (ssRNA)
RNA: GGGAGUUCUACAGUCCGACGAUCUUCAAGCAUGUUUUAGACCUAGAAAAGUAUGGUUUGGGGGAGGCUAUUUUAUUGUGUGGUUAGCACAAGGAAUCUAAUUUAUAGCAAGUGUGAAAUAGUUACCAUUUUUUCCUGAUCUGUCAACAGAGGAUUGAGCAUCA
B6: chr1:229632307:229632408:+|CDS|ENSG00000135763|unk|FALSE|bound_elsewhere (ssRNA)
RNA: GGGAGUUCUACAGUCCGACGAUCAUUUUAUAAGAAAAAGCUUGAACUGAAGGAAGAUAUUGUUGAAAGGCUUUGGAUCUAUAUAGAUAACAUUUUACAUAGCAGAAAAUUGCAGAAUCUCCUCAAGAAUGGAAAGACCAUUAACAACAGAGGAUUGAGCAUCA
B7: chr2:1632960:1633155:-|3pUTR|ENSG00000130508|msi1|FALSE|unique (ssRNA)
RNA: GGGAGUUCUACAGUCCGACGAUCGUCCAUUUUUUAGGUAUUAGAUAUGGCAGAAAAACCAUUUCCACUAUGCAAAGUUCUUUUAGACGUCAGUGAAAAUCAACUCUCAUACCUCAUGGUCUCUCUUUAAUUGACCAAAACCUUCAACAGAGGAUUGAGCAUCA
B8: ENSG00000168936:stop:overlap|stop_codon|ENSG00000168936|stop_codon|NA|stop_codon (ssRNA)
RNA: GGGAGUUCUACAGUCCGACGAUCGUGUGGCCAGCACCAACCCUGCUGUGCAGGCCUUUGACAUCUGGAGCUGGAGGCCUGCAUAGGCUGCAUGCAGACACGUGCCAGCGUGAAGCUGGUGAAGACCUGCCAGGAGGCAGCCACCAACAGAGGAUUGAGCAUCA
B9: chr20:3963869:3963970:-|CDS|ENSG00000101236|unk|FALSE|bound_elsewhere (ssRNA)
RNA: GGGAGUUCUACAGUCCGACGAUCAAUCUGCCUCUCAACAUAUAUAUUGUGGUUUUUGGUACUGCUAUAUUUGUCUUCAUCCUUAGUUUACUCUUCUGUUGCUACUUGAUUAGGUAACCAAUUUUCAUUCUAUGUUACUUCAAACAACAGAGGAUUGAGCAUCA
B10: chr17:75827259:75827360:-|3pUTR|ENSG00000092929|unk|total|mutant (ssRNA)
RNA: GGGAGUUCUACAGUCCGACGAUCGGACAGUUUGGCUGCUGUGUCUGCUGCGCACGCCCCCUCCCCGGACAGCACCUGCCACCCCGAAACUUUCUCCGCAAAAAAAUUAAUAAAAACAAAUCCAUUGUCCUCUUAAAAUAUGCCCAACAGAGGAUUGAGCAUCA
B11: ENSG00000113300:stop:overlap|stop_codon|ENSG00000113300|stop_codon|NA|stop_codon (ssRNA)
RNA: GGGAGUUCUACAGUCCGACGAUCUGGAGCUCUUACUGCCUUUCCUGCCCCAAGUCAACGGCAUCCACCUUCCUGGCAGGAGGUAGUCAAGCACCUUCAGAGGACAGCCUUGAUUCACUUGUAAACUUGUGAAAAUCUGAACAUCAACAGAGGAUUGAGCAUCA
B12: chr8:48920054:48920155:-|CDS|ENSG00000019549|unk|total|mutant (ssRNA)
RNA: GGGAGUUCUACAGUCCGACGAUCACCUAUUCAACUUUUUCUGGGCUGGCCAAACAUAAGCAGCUGCACUGCGAUGCCCAGUCCCGAAAAUCUUUCAGCUGUAAAUACUGUGACAAGGAAUAUGUGAGCCUGGGCGCCCUGAAGCAACAGAGGAUUGAGCAUCA
B13: chr17:75827259:75827360:-|3pUTR|ENSG00000092929|unk|FALSE|unique (ssRNA)
RNA: B10 RNA with C83U, C84A, C95U, C96A
B14: chr17:77216858:77216994:+|3pUTR|ENSG00000129657|unk|FALSE|bound_elsewhere (ssRNA)
RNA: GGGAGUUCUACAGUCCGACGAUCUGUUUCUACCUUUAGUACCUUGCCACUCUUUUAAAACGCUGCUGUCAUUUCCCAUUUCUUAGUACUAAUGAUUCUUUGAUUCUCCCUCUAUUAUGUCUUAAUUCACUUUCCUUCCUAAAUCAACAGAGGAUUGAGCAUCA
B15: chr3:62294290:62294391:+|3pUTR|ENSG00000144724|msi1|FALSE|unique (ssRNA)
RNA: GGGAGUUCUACAGUCCGACGAUCAACUAGUCCUCUAAAAAUUCCCUAUUACUCCUAUAGCAAUCUAAUAAAAACUACCUACAUAGUUACUGUUUUCUUUCCUUCUUUGCCAAAUGUUUUAUAAUAAAUCUCUUAAUUACAUACCAACAGAGGAUUGAGCAUCA
B16: chr3:62294290:62294391:+|3pUTR|ENSG00000144724|msi1|total|mutant (ssRNA)
RNA: B15 RNA with U27C, A28C, U57C, A58C, U83C, A84C
B17: ENSG00000107863:be:win_5701|CDS|ENSG00000107863|bound_else_gene|NA|bound_elsewhere_windowed (ssRNA)
RNA: GGGAGUUCUACAGUCCGACGAUCAGCACCUUGGCUUCAACAAACAGGCCCCUUCUUUCCAUACCACCACAGUCACCUGACCAAAUAAACGGAGAAAGCUUCCAGAACGUGAGCAAAAAUGCUAGUUCUGCAGCGAAUGCCCAACAACAGAGGAUUGAGCAUCA
B18: chr12:64147824:64147925:+|3pUTR|ENSG00000196935|unk|total|mutant (ssRNA)
RNA: GGGAGUUCUACAGUCCGACGAUCCAUCUCUGUGGUGUCUUUGUUCCUUUCCUUUCAUUCAUCACUACUUUCUCCUUGACAGCCCGCUUGCAUUAAAUAAUGUGAAACUUUUACCUUUAAAAUAUUUUUUUAUCUCACUUUCAUCAACAGAGGAUUGAGCAUCA
B19: ENSG00000070961:be:win_4401|3pUTR|ENSG00000070961|bound_else_gene|NA|bound_elsewhere_windowed (ssRNA)
RNA: GGGAGUUCUACAGUCCGACGAUCGUUAUGACAUCUGUCCUAAUUAGUUUCUUAAAUACAUUUACUACUUAAUGGUUUUGAAGCAACUGUUUAAUUUUUAAAAUUUUUGAAAACUUGCUAAUAACCUUUUGUUCAGAAUUUAGUCAACAGAGGAUUGAGCAUCA
B20: chr1:151249111:151249212:+|3pUTR|ENSG00000143398|unk|FALSE|unique (ssRNA)
RNA: GGGAGUUCUACAGUCCGACGAUCGCAGAUUGUUGAAUUCCUGUUCUAUCCCUUCUCUAUCCCACCCUGCCUUGAUAAUAUGUUAGCCCAUACCCCAAAUAACUGUCUAUAUUAGACACCCCCAGCCAGUUUCUGGCUGCCUGUCAACAGAGGAUUGAGCAUCA
B21: chr2:1632960:1633155:-|3pUTR|ENSG00000130508|msi1|total|mutant (ssRNA)
RNA: B7 RNA with U34C, A35C, U41C, A42C, U83C, A84C
B22: chr11:119024350:119024909:-|three_prime_utr|ENSG00000137700|control|control|control (ssRNA)
RNA: GGGAGUUCUACAGUCCGACGAUCUCCCACGGUGGCCUUCCCCCUGCACGCUCUGCGGGGAGAAAAGGAGGGGCCUGCCUGGCUAGCCCUGAACCUUUCACUUUCCAUUUCUGCGCCUUUUCUGUCACCCGGGUGGCGCUGGAACAACAGAGGAUUGAGCAUCA

Molecular target: T1, UNK ZnF1-6 (called full-length)
Experiment: nsRBNS (natural sequence RNA bind-n-seq); RBNS binding buffer (assumed for nsRBNS): 25 mM Tris pH 7.5, 150 mM KCl, 3 mM MgCl2, 0.01% Triton X-100, 500 ug/ml BSA, 20 U/ml SUPERase-In, 4 C; UNK is unkempt and MSI1 is Musashi-1; names of the RNAs are library labels; protein concentration not given here; high values mean tight binding

Binder | binding signal [enrichment R]
B1 | 6.28
B2 | 0.748
B3 | 1.84
B4 | 1.51
B5 | 2.96
B6 | 2.37
B7 | 0.915
B8 | 1.06
B9 | 2.08
B10 | 0.989
B11 | 21.5
B12 | 0.712
B13 | 25.7
B14 | 14
B15 | 68.7
B16 | 3.11
B17 | 0.589
B18 | 2.22
B19 | 5.85
B20 | 2.26
B21 | 0.41
B22 | 0.719
